Values joined by “and” are separate entries in the source; they are usually repeats but may differ in a detail not shown here. Equal values may be shown once. Some compounds were tested as several samples or in several runs, with calls that do not always agree. Active and inactive are the calls of the source. Rule for the calls: active = hit-call score of the fitted dose curve at least 0.9, where 1 is the maximum; inactive = score below 0.9.
How the values were obtained:
[1] = read-out: TIMP metallopeptidase inhibitor 2 (TIMP2), TIMP2 (gene 7077); experiment: BSK_KF3CT_TIMP2: BioMAP Diversity Plus: KF3CT Assay for TIMP metallopeptidase inhibitor 2 (TIMP2) Biomarker Activity (AID 2283071); settings: primary human keratinocytes with fibroblasts; actives raise or lower the signal
In short: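 Keratinocyte–fibroblast co-culture, 24 h exposure; TIMP-2 ELISA, DMSO-normalised bidirectional fit. Parallel SRB (0.1%, TCA-fixed, 560 nm) total-protein staining gauges cytotoxicity.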

[2] = read-out: C-C motif chemokine 2 (Homo sapiens) (UniProt P13500); experiment: BSK_KF3CT_MCP1: BioMAP Diversity Plus: KF3CT Assay for Monocyte Chemoattractant Protein 1 (MCP1/CCL2) Biomarker Activity (AID 2283073); settings: primary human keratinocytes with fibroblasts; actives raise or lower the signal
In short: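 Keratinocytes and foreskin fibroblasts were co-cultured, dosed with chemical, and sampled 24 h later. MCP-1 was quantified by ELISA, and the endpoint was analyzed with bidirectional fitting using DMSO as negative control.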

[3] = read-out: Matrix Metallopeptidase 9 (MMP9), MMP9 (gene 4318); experiment: BSK_KF3CT_MMP9: BioMAP Diversity Plus: KF3CT Assay for Matrix Metallopeptidase 9 (MMP9) Biomarker Activity (AID 2283074); settings: primary human keratinocytes with fibroblasts; actives raise or lower the signal;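 for AC50: MMP9 protein level quantified by ELISA in the co-culture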
In short: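 Human keratinocyte and foreskin fibroblast co-culture exposed to chemicals for 24 h; MMP9 biomarker measured by ELISA, bidirectional fitting relative to DMSO; cytotoxicity tracked by SRB total protein staining in parallel cultures.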

[4] = read-out: urokinase plasminogen activator (uPA), PLAU (gene 5328); experiment: BSK_KF3CT_uPA: BioMAP Diversity Plus: KF3CT Assay for urokinase plasminogen activator (uPA) Biomarker Activity (AID 2283075); settings: primary human keratinocytes with fibroblasts; actives raise or lower the signal
In short: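 Primary human keratinocyte/foreskin fibroblast co-culture exposed to chemical; uPA measured by ELISA at 24 h. Bidirectional fit versus DMSO, with parallel SRB total-protein staining for cytotoxicity.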

[5] = read-out: CD40, CD40 (gene 958); experiment: BSK_LPS_CD40: BioMAP Diversity Plus: LPS Assay for CD40 Biomarker Activity (AID 2283076); settings: primary human HUVEC with PBMC; actives raise or lower the signal
In short: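 CD40 signal, measured by ELISA, is fitted in both directions relative to DMSO vehicle. The system is an LPS-driven human vascular primary co-culture of endothelial cells and PBMC, sampled 24 h after compound addition.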

[6] = read-out: E-selectin (Homo sapiens) (UniProt P16581); experiment: BSK_LPS_Eselectin: BioMAP Diversity Plus: LPS Assay for Eselectin Biomarker Activity (AID 2283077); settings: primary human HUVEC with PBMC; actives raise or lower the signal
In short: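 Signal of E-selectin, detected by ELISA, served as the endpoint; cells were umbilical vein endothelium with PBMC, read 24 h after treatment. DMSO defined baseline, and both increases and decreases were fitted.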

[7] = read-out: Interleukin-8 (IL8), CXCL8 (gene 3576); experiment: BSK_LPS_IL8: BioMAP Diversity Plus: LPS Assay for Interleukin-8 (IL8) Biomarker Activity (AID 2283078); settings: primary human HUVEC with PBMC; actives raise or lower the signal
In short: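 Endothelial cells and PBMC from human donors are co-cultured, treated with chemicals and LPS, then assayed for IL-8 by ELISA after 24 h. Parallel SRB staining (0.1% SRB after 10% TCA fixation, 560 nm) flags cytotoxicity.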

[8] = BSK_LPS_SRB: Viability Assessment in the BioMAP Diversity Plus: LPS Assay (AID 2283079); settings: primary human HUVEC with PBMC;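 note: total protein by sulforhodamine B absorbance as a cytotoxicity measure; measured one day after compound addition; fitted in both directions against DMSO so loss or gain of signal counts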
In short: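 Overt cytotoxicity was gauged by sulforhodamine B total-protein staining in a primary human vascular endothelial and mononuclear cell co-culture 24 h post-dosing. Activity was fitted in both directions relative to DMSO.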

[9] = read-out: Interleukin-1 alpha (IL1a), IL1A (gene 3552); experiment: BSK_LPS_IL1a: BioMAP Diversity Plus: LPS Assay for Interleukin-1 alpha (IL1a) Biomarker Activity (AID 2283080); settings: primary human HUVEC with PBMC; actives raise or lower the signal
In short: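 Measured: IL-1 alpha via ELISA at 24 h in LPS-activated human umbilical vein endothelium–PBMC co-culture. Baseline: DMSO, bidirectional fitting.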

[10] = read-out: Monocyte Chemoattractant Protein-1 (MCP1), CCL2 (gene 6347); experiment: BSK_LPS_MCP1: BioMAP Diversity Plus: LPS Assay for Monocyte Chemoattractant Protein-1 (MCP1) Biomarker Activity (AID 2283081); settings: primary human HUVEC with PBMC; actives raise or lower the signal;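 for AC50: secreted MCP-1 protein quantified by ELISA in culture supernatant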
In short: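 LPS-stimulated HUVEC/PBMC co-culture; chemical, 24 h; MCP-1 by ELISA; bidirectional fit vs DMSO; cytotoxicity via SRB (0.1% stain, 10% TCA fix, 560 nm) in parallel wells.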

[11] = read-out: Macrophage colony-stimulating factor (MCSF), CSF1 (gene 1435); experiment: BSK_LPS_MCSF: BioMAP Diversity Plus: LPS Assay for Macrophage colony-stimulating factor (MCSF) Biomarker Activity (AID 2283083); settings: primary human HUVEC with PBMC; actives raise or lower the signal
In short: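 Compound is added to a human vascular primary co-culture of umbilical vein endothelium and blood mononuclear cells. After 24 h, M-CSF is quantified by ELISA. Signal changes are fitted in both directions against DMSO.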

[12] = read-out: Tissue Factor, F3 (gene 2152); experiment: BSK_LPS_TissueFactor: BioMAP Diversity Plus: LPS Assay for Tissue Factor Biomarker Activity (AID 2283084); settings: primary human HUVEC with PBMC; actives raise or lower the signal
In short: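 In this co-culture system of umbilical vein endothelium with PBMC, stimulated with LPS, cell-surface CD142 is detected by ELISA at 24 h. Endpoint values derive from bidirectional fitting, DMSO serving as baseline.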

[13] = read-out: Vascular cell adhesion molecule 1 (VCAM1), VCAM1 (gene 7412); experiment: BSK_LPS_VCAM1: BioMAP Diversity Plus: LPS Assay for Vascular cell adhesion molecule 1 (VCAM1) Biomarker Activity (AID 2283086); settings: primary human HUVEC with PBMC; actives raise or lower the signal
In short: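 Primary human vascular co-culture (umbilical vein endothelium plus PBMC) stimulated with LPS received chemical; 24 h later VCAM-1 was read by ELISA. Overt cytotoxicity was assessed by sulforhodamine B staining of parallel cultures at the same time point.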

[14] = read-out: CD40, CD40 (gene 958); experiment: BSK_SAg_CD40: BioMAP Diversity Plus: SAg Assay for CD40 Biomarker Activity (AID 2283088); settings: primary human HUVEC with PBMC; actives raise or lower the signal
In short: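 Fluorescence ELISA read-out of CD40 from umbilical vein endothelium plus peripheral blood mononuclear cells, sampled 24 h after dosing. Values come from bidirectional curve fitting with DMSO as baseline.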

[15] = read-out: CD69, CD69 (gene 969); experiment: BSK_SAg_CD69: BioMAP Diversity Plus: SAg Assay for CD69 Biomarker Activity (AID 2283089); settings: primary human HUVEC with PBMC; actives raise or lower the signal;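 for AC50: cell surface CD69 protein quantified by ELISA with fluorescence detection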
In short: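 Values derive from bidirectional fitting relative to DMSO vehicle. Cells: umbilical vein endothelium plus peripheral blood mononuclear cells, treated 24 h before fluorescent ELISA for CD69.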

[16] = read-out: Monocyte Chemoattractant Protein-1 (MCP1), CCL2 (gene 6347); experiment: BSK_SAg_MCP1: BioMAP Diversity Plus: SAg Assay for Monocyte Chemoattractant Protein-1 (MCP1) Biomarker Activity (AID 2283090); settings: primary human HUVEC with PBMC; actives raise or lower the signal
In short: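 MCP-1 levels in the endothelial–PBMC SAg co-culture were quantified by ELISA at 24 h post-dosing; both increases and decreases versus DMSO scored. Cytotoxicity monitored by SRB total protein in parallel cultures.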

[17] = read-out: E-selectin (Homo sapiens) (UniProt P16581); experiment: BSK_SAg_Eselectin: BioMAP Diversity Plus: SAg Assay for Eselectin Biomarker Activity (AID 2283091); settings: primary human HUVEC with PBMC; actives raise or lower the signal
In short: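 Primary human endothelial cells and peripheral blood mononuclear cells were co-cultured and exposed to chemical for 24 hours. E-selectin levels were then quantified by ELISA, with bidirectional curve fitting normalised to DMSO controls.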

Measured: AC50

Sequence of E-selectin (Homo sapiens) (P16581 whole entry, looked up): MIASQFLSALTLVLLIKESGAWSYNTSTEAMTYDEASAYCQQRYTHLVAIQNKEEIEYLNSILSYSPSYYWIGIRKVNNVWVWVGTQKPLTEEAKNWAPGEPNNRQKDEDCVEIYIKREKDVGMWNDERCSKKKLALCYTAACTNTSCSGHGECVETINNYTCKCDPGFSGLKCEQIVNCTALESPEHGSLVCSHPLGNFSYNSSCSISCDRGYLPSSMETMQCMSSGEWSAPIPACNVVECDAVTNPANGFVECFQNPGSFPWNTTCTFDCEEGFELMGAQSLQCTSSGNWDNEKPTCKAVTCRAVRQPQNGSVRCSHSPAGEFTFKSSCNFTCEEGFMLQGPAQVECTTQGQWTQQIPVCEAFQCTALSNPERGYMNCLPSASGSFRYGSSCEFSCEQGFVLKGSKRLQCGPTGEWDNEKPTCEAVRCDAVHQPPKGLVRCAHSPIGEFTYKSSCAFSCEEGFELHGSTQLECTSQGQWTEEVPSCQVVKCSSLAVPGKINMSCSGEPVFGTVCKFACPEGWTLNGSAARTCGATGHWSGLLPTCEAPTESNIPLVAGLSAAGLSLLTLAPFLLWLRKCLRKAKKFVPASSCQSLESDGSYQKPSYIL

CC1(C)CCC[C@]2(C)[C@H]3CCO[C@]3(C)CC[C@@H]12
inactive: [5] | [6] | [7] | [8] | [9] | [10] | [11] | [12] | [13] | [14] | [15] | [16]
active: [1] 33.1 µM and 33.9 µM | [2] 33.9 µM and 30.7 µM | [3] 36.7 µM and 35.6 µM | [4] 36.6 µM and 37.8 µM | [14] 36.6 µM

O=C1OC[C@H](Cc2cccc(O)c2)[C@H]1Cc1cccc(O)c1
not listed: [17]
inactive: all other assays above

CSCCC=O
not listed: [9]
inactive: all other assays above

O=C(Nc1ccc2c(O)c(N=Nc3ccc(N=Nc4ccc(S(=O)(=O)O)cc4)cc3)c(S(=O)(=O)O)cc2c1)c1ccccc1
not listed: [17]
inactive: all other assays above

CCC(C)c1cc([N+](=O)[O-])cc([N+](=O)[O-])c1OC(=O)OC(C)C (centres undefined)
inactive: [2]
active: [1] 20 µM | [3] 20 µM | [4] 20 µM | [5] 7.3 µM | [6] 15 µM | [7] 29.7 µM | [8] 11.9 µM | [9] 29.5 µM | [10] 14.3 µM | [11] 14 µM | [12] 16.2 µM | [13] 16.8 µM | [14] 9.34 µM | [15] 8.7 µM | [16] 12.2 µM

CN(C)C(=S)SC(=S)N(C)C
active: [13] 19.9 µM
not listed: [17]
inactive: all other assays above

CCCCCCC(CO)CCCC (centres undefined)
active: [1] 35.1 µM and 35.2 µM | [2] 32.9 µM and 36.2 µM | [3] 35.1 µM and 36.4 µM | [4] 30.5 µM and 36.6 µM
not listed: [17]
inactive: all other assays above

CC(=O)Nc1ccc(C(=O)CCl)cc1
active: [1] 20 µM | [2] 28.6 µM | [3] 20 µM | [4] 30 µM | [5] 5.35 µM | [6] 4.61 µM | [7] 3.91 µM | [8] 9.55 µM | [9] 4.52 µM | [10] 5.89 µM | [11] 5.36 µM | [12] 5.39 µM | [13] 4.35 µM | [14] 4.69 µM | [15] 5.33 µM | [16] 10.6 µM

C=C(C)C(=O)OCCOCCOCCOCCOC(=O)C(=C)C
not listed: [17]
inactive: all other assays above

C[C@@H]1CCN(C(=O)[C@H](CCCN=C(N)N)NS(=O)(=O)c2cccc3c2NC[C@H](C)C3)[C@@H](C(=O)O)C1
not listed: [17]
inactive: all other assays above

CC(C)(C)CC(C)(C)c1ccc(OCCOCC[N+](C)(C)Cc2ccccc2)cc1
active: [1] 2.26 µM | [2] 8.05 µM | [3] 5 µM | [4] 5 µM | [5] 7.8 µM | [6] 7.56 µM | [7] 6.61 µM | [8] 8.5 µM | [9] 5 µM | [10] 7.38 µM | [11] 7.03 µM | [12] 9.04 µM | [13] 9.18 µM | [14] 5 µM | [15] 3.28 µM | [16] 5 µM

C=C(C)C(=O)OCCOCCOCCOC(=O)C(=C)C
active: [4] 3.97 µM
inactive: all other assays above

From PubChem BioAssay (EPA / NIEHS)
